# The campaign covered roughly 350,000 compounds. About 31,000 (8.9%) were called active. Inconclusive results (about 15%) are left out. The list comes from a sample in which actives are over-represented; it also holds similar structures and randomly drawn compounds. Unmarked numbers belong to inactive results. Calls follow the shape of the dose curve; as a rule, active = well fitted inhibition curve with a large enough effect; inconclusive = small, poorly fitted or top-dose-only effect; inactive = no such curve, though single readings can be large or run the other way.
# Molecular target: Histone-lysine N-methyltransferase EHMT2 (Homo sapiens) (UniProt Q96KQ7)
# Sequence (Q96KQ7 913-1193 limits assumed): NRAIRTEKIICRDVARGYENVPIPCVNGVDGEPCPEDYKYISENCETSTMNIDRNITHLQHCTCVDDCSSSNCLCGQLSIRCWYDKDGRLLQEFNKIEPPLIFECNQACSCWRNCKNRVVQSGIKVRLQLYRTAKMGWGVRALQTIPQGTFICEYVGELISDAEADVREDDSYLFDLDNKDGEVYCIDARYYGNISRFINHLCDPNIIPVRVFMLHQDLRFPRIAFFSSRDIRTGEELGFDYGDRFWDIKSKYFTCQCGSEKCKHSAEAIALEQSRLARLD
# Test: qHTS Assay for Inhibitors of Histone Lysine Methyltransferase G9a; also: nearly all actives have a fitted effect of over 75% in size
# Conditions: G9a H3K9 monomethylation, AlphaScreen, 2 h; series mostly up to 59 µM; activity, negative = inhibition: at the top concentration
# Method in brief: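 Chemiluminescent proximity detection of H3K9 monomethylation, read after 10 min bead incubation in the dark. Reaction: 20 nM G9a, 500 nM biotin-H3K9 peptide, 20 uM SAM cofactor, 2 h, room temperature, following 15 min enzyme-compound preincubation.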
# % is scaled to controls: 0 for no effect and ±100 for the full control effect; potency is read from the fitted curve at half-maximal effect.
Compound,"activity, negative = inhibition",Potency
CC(C)(C)N1C(=O)[C@H]2[C@@H](c3ccc(Br)cc3)N3C(=O)N(c4cccc(Cl)c4)C(=O)[C@@]3(C)[C@H]2C1=O,-8.49% [at 2.33 µM],–
COc1ccc(-n2ncc3c2CC(C)(C)CC3NC(=O)CCc2c(C)nn(C)c2C)cc1 (stereo unspecified),22.3% [at 102 µM],–
C[C@H](NC(=O)c1ccccc1Cl)C(=O)OCC(=O)N1CCN(c2ccccc2)CC1,-0.744% [at 12.7 µM],–
CCCCCn1c(=O)[nH]c2cc(C(=O)Nc3ccc(F)cc3)ccc2c1=O,2.02%,–
COc1ccc(CCNC(=O)COC(=O)Cc2cccc(F)c2)cc1,5.11% [at 0.501 µM],–
O=C(c1ccc2c(c1)N(Cc1ccc(Cl)cc1)C(=O)c1ccccc1S2(=O)=O)N1CCCCC1,-1.97%,–
Cc1ccc(NC(=O)CN2C(=O)CC(C)Sc3ccccc32)c(C)c1 (stereo unspecified),-3.84%,–
O=C(COc1ccc(Cl)cc1)Nc1ccc2oc(=O)ccc2c1,14.1% [at 102 µM],–
CCOc1ccc2[nH]c3nc(SCC(=O)NC4CCCC4)nnc3c2c1,12.1%,–
CCOC(=O)[C@H]1[C@H]2COc3ccc(OC)cc3[C@@H]2N2C(=O)c3ccc(F)cc3NC(=O)[C@@]12C,22.3% [at 2.33 µM],–
COc1ccccc1N1CCN(C(=O)c2ccc(S(=O)(=O)N3CCCCC3)cc2)CC1,-28.9% [at 12.7 µM],–
CC(OC(=O)c1cc2ccccc2o1)C(=O)Nc1ccc(N2CCOCC2)cc1 (stereo unspecified),-43.1% [at 12.7 µM],–
COc1ccc(Cc2nnc(NC(=O)c3ccc(OC)cc3OC)s2)cc1,-7.06% [at 0.501 µM],–
CCOc1ccc(-n2c(SCC(=O)NCc3ccccc3)nc3n[nH]c(C)c3c2=N)cc1,37.3%,–
COc1cccc(NC(=S)NCCCN2CCOCC2)c1,4.95%,–
CC1CCC(NC(=O)c2ccc(N3CCCC3=O)cc2)CC1 (stereo unspecified),-8.7% [at 102 µM],–
COc1ccc(NC(=O)CN(C)C(=O)c2cc(C3CC3)nn2-c2ccccc2)cc1,-2.32% [at 2.33 µM],–
O=C(CCCCCn1c(=O)[nH]c2ccccc2c1=O)NCCc1c[nH]c2ccccc12,-11.9% [at 0.0925 µM],–
COc1cc(CN2CCN(Cc3ccc(C)cc3)CC2)c([N+](=O)[O-])cc1OC,–,4.47 µM (active)
O=C(CSc1nc(=O)n(Cc2cccnc2)c2c1CCC2)Nc1ccc(F)cc1F,11.7%,–
COc1ccc(C(=O)Nc2c(Cl)cc(Cl)cc2C(=O)N2CCC(C)CC2)cc1,14.3%,–
COC(=O)N1CCC2(CCCN(Cc3ccccc3OC)C2)CC1,2.95% [at 12.7 µM],–
NC(=NC(=O)c1ccccc1)N1CCOCC1,3.07%,–
COc1cc(OC)c(OC)cc1/C=C/c1nc2cc3ccccc3cc2c(=O)n1-c1ccc(F)c(Cl)c1,-13.5%,–

Compound,"activity, negative = inhibition",Potency
C/C(=N\Nc1ccc(S(N)(=O)=O)cc1[N+](=O)[O-])c1cccs1,–,25.1 µM (active)
O=C(CCC1CCCCC1)Nc1cc(C(F)(F)F)ccc1N1CCOCC1,42.8% [at 102 µM],–
Cc1cccc(N2CCN(C(=O)c3cccc(N4C(=O)C5C6C=CC(C6)C5C4=O)c3)CC2)c1C (stereo unspecified),-4.69% [at 102 µM],–
N#CC1=C(N)Oc2c(sc3ccccc23)C1c1ccco1 (stereo unspecified),–,39.8 µM (active)
COc1ccc(Cl)cc1S(=O)(=O)N1CCN(CC(=O)C(C)(C)C)CC1,–,44.7 µM (active)
Cc1noc(C)c1COc1ccccc1C(=O)N(C)CC(=O)Nc1cccc(F)c1,-4.12% [at 102 µM],–
Cc1ccccc1S(=O)(=O)N1[C@@H](c2cccc(Cl)c2)C(C(=O)O)=CC[C@H]1c1ccc(Cl)cc1,-5.32% [at 2.33 µM],–
Cc1ccc(N(CC(=O)NCc2ccc(Cl)cc2)S(=O)(=O)N(C)C)cc1,2.2%,–
COc1cccc(NC(=O)C(Sc2nc3ccccc3c(=O)n2CC(C)C)c2ccccc2)c1 (stereo unspecified),–,79.4 µM (active)
CCC(C(=O)OC)n1cnc2scc(-c3ccc(C)cc3)c2c1=O (stereo unspecified),11.4% [at 102 µM],–
CCNC(=S)Nc1ccc(OC(F)(F)F)cc1,13.3% [at 102 µM],–
Cc1c(C2=CCN(S(=O)(=O)c3ccc(Cl)cc3)CC2)c2ccccc2n1C,–,44.7 µM (active)
Cc1cc(OCCN2CCCC2)cc(C(C)C)c1,–,11.2 µM (active)
COc1cccc(NC(=O)CN(C)C(=O)/C=C/c2cn(-c3ccccc3)nc2-c2cccs2)c1,-31.2% [at 102 µM],–
CC(C)CC(N=C1NC(C)(C)Cc2ccccc21)C(=O)O (stereo unspecified),12.6%,–
O=C(Cc1ccc(-c2ccccc2)cc1)NC(c1ccccc1)c1ccccc1,–,7.08 µM (active)
CCc1ccccc1NC(=O)Cn1c(=O)n(CC2CCC(C(=O)NCCc3ccccc3)CC2)c(=O)c2ccccc21 (stereo unspecified),-0.279%,–
CCOc1ccc(C(=O)CCC(=O)Nc2ccncc2)cc1,-14% [at 12.7 µM],–
CCOc1ccc(S(=O)(=O)N2CCC(C(=O)OCc3ccc(OC)cc3)CC2)cc1,4.98% [at 102 µM],–
CC(C)c1ccc(NC(=O)Cn2nnc(C(=O)NCCc3ccccc3)c2N)cc1,-34%,–
COc1ccc(NC(=O)COC(=O)c2n[nH]c3ccccc23)c(OC)c1,3.57% [at 12.7 µM],–
Cc1ccc(C(=O)O)cc1-c1ccc(/C=C2\SC(=O)N(CC(=O)Nc3ccc4c(c3)OCO4)C2=O)o1,–,15.8 µM (active)
O=C(O)/C=C/C(=O)NNc1ccc([N+](=O)[O-])cc1,–,7.94 µM (active)
Cc1nnc(SCC2=C(C(=O)O)N3C(=O)C(NC(=O)Cn4nc(C)c(Cl)c4C)C3SC2)s1 (stereo unspecified),–,31.6 µM (active)

Compound,"activity, negative = inhibition",Potency
Cc1ccc(CN(C(=O)COc2ccc(Cl)cc2C)C2CCS(=O)(=O)C2)o1 (stereo unspecified),-30%,–
O=C(O)CSc1ccc(S(=O)(=O)N2CCCC2)cn1,-37.2% [at 2.33 µM],–
CCOc1cc(-c2noc(CCCC(=O)NC3CCCCC3)n2)ccc1OC,28.6% [at 102 µM],–
CC(OC(=O)CNS(=O)(=O)/C=C/c1ccccc1)C(=O)Nc1ccc(S(=O)(=O)N2CCCC2)cc1 (stereo unspecified),–,10 µM (active)
Cc1ccc(NC(=O)Cc2nc(COC(=O)C(C)NS(=O)(=O)c3ccc(C)cc3)cs2)cc1 (stereo unspecified),-6.75% [at 12.7 µM],–
O=C(OCC(=O)N1CCOCC1)c1ccc2ccccc2c1,0.153%,–
CCc1ccc(CN(Cc2ccco2)C(=O)COc2ccc(Cl)c(C)c2)cc1,91.2%,–
COc1ccccc1NC(=O)C(C)OC(=O)c1ccc(-n2cnnn2)cc1 (stereo unspecified),-8.77% [at 102 µM],–
C#CCOCCOCCOCCNc1nc(N2CCN(C(=O)CCCCCCCCCCNC(=O)[C@H](CCCCN)n3cc(C)nn3)CC2)nc(N2CCN(C(=O)CCCCCCCCCCNC(=O)[C@H](CO)n3cc(CCCSC)nn3)CC2)n1,-8.81% [at 2.33 µM],–
Cc1ccccc1NC(=O)Cc1nc(COC(=O)c2cccnc2Cl)cs1,-9.65%,–
C[C@H](NC(=O)OC(C)(C)C)c1nnc(SCC(N)=O)o1,0.361% [at 102 µM],–
COc1cccc(NC(=O)c2ccc3nc(CCc4ccccc4)oc3c2)c1,-23.2%,–
COc1cccc2sc(N(CCCN(C)C)C(=O)C(c3ccccc3)c3ccccc3)nc12,–,6.31 µM (active)
COc1ccc(CCNC(=O)c2cn(C)c3ccc(S(=O)(=O)N(C)C4CCCCC4)cc3c2=O)cc1OC,7.95%,–
C=CCN(C(=O)Nc1ccc2c(c1)nc(C)n2C)c1ccccc1,10.6% [at 12.7 µM],–
Cc1ccc(C2=N/C(=C\c3ccc(OS(=O)(=O)c4ccc(C)cc4)cc3)C(=O)O2)cc1,19.5%,–
CCN(CC(=O)Nc1c(F)cccc1F)C(=O)c1ccc(S(=O)(=O)N2CCCCC2)cc1,0.134% [at 12.7 µM],–
CCOC(=O)c1c(NC(C)=O)sc2c(O)c(Br)ccc12,–,1.58 µM (active)
Cc1ccc(-c2nn(-c3ccccc3)cc2C(=O)NC2CCC(O)CC2)cc1 (stereo unspecified),9.53% [at 2.33 µM],–
CCOC(=O)c1ccc(NC(=O)c2csc3c2CCCCC3)cc1,-24.4%,–
COc1ccc(CNCCCO)cc1OC,5.75%,–
O=C(CCN1C(=O)/C(=C/c2cccs2)SC1=S)NNC(=O)c1cccc(O)c1,20.4% [at 102 µM],–
COc1ccc2sc(N(CCCN(C)C)C(=O)c3ccc(S(=O)(=O)N(C)C4CCCCC4)cc3)nc2c1,-7.7% [at 2.33 µM],–
Cc1cc(=O)[nH]c(=S)[nH]1,-41.8% [at 2.33 µM],–

Compound,"activity, negative = inhibition",Potency
O=[N+]([O-])c1cc([N+](=O)[O-])c2cccnc2c1O,–,31.6 µM (active)
COC(=O)C1=C(C)NC(=S)NC1c1ccc(OCC(=O)N2CC(C)OC(C)C2)c(OC)c1 (stereo unspecified),-3.57% [at 12.7 µM],–
NS(=O)(=O)c1ccc(CCNC(=O)CCCCCn2c(=O)[nH]c3ccccc3c2=O)cc1,7.65%,–
OC(CNCCc1ccc(Cl)cc1Cl)COc1ccccc1 (stereo unspecified),–,25.1 µM (active)
Cc1cccc(N=C2NC(=O)/C(=C/c3cn(C)c4ccccc34)S2)c1,–,79.4 µM (active)
Oc1c(C(c2ccco2)N2CCC3(CC2)OCCO3)sc2ncnn12 (stereo unspecified),–,35.5 µM (active)
COc1cc(-c2cc3n(C)c(C)c(CCC(=O)Nc4ccc(F)cc4)c(=O)n3n2)cc(OC)c1OC,-1.47%,–
COc1ccc(OC)c(S(=O)(=O)Nc2c(C)nn(C)c2C)c1,3.63% [at 12.7 µM],–
COc1cccc(CNC(=O)C(=O)NCC(c2cccs2)S(=O)(=O)c2ccccc2)c1 (stereo unspecified),9.87%,–
CCCCC/C=C/C1=CC(=O)C[C@H](c2ccc(Cl)cc2)C1,8.79% [at 0.501 µM],–
CCc1ccc(NC(=O)CCCc2nnc3n(CCCOC)c(=O)c4sccc4n23)cc1,-5.06%,–
COC(=O)[C@]1(C)CCC[C@@]2(C)C3CC[C@]4(OC(C)=O)C[C@@]3(CCC21)CC4=NO (stereo partly specified),3.11% [at 0.501 µM],–
COc1cc2c(cc1OC)[C@@H](Cc1cc(OC)c(OC)c(OC)c1)[N+](C)(CCCOC(=O)CC/C=C/CCC(=O)OCCC[N+]1(C)CCc3cc(OC)c(OC)cc3[C@H]1Cc1cc(OC)c(OC)c(OC)c1)CC2 (stereo partly specified),6.96% [at 12.7 µM],–
COc1cc2[nH]c(=S)n(Cc3ccc(F)cc3)c(=O)c2cc1OC,9.96% [at 102 µM],–
COC(=O)c1[nH]c2ccc(Br)cc2c1NC(=O)Oc1ccccc1,–,11.2 µM (active)
COc1ccc(NC(=O)CCc2nnc3n(CC(C)C)c(=O)c4ccccc4n23)cc1OC,8.79%,–
O=C(Cn1c(=O)sc2ccccc21)Nc1nc2c(s1)CCCC2,-39.4% [at 102 µM],–
O=C(c1ccc(CN2CCOCC2)cc1)N1CCN(c2ccccc2F)CC1,15.9%,–
COc1ccc2ccn(C)c2c1,-0.398% [at 0.501 µM],–
COc1ccc(NC(=O)c2ccc3oc(=O)c(S(=O)(=O)c4ccc(F)cc4)cc3c2)c(OC)c1,-2.82%,–
CCCCN(C(=O)CSCC(=O)Nc1ccc(OC)cc1)c1c(N)n(CCC)c(=O)[nH]c1=O,19.8% [at 2.33 µM],–
CCOC(=O)C1CCN(c2csc3ccc(C)cc3c2=O)CC1,6.56%,–
CC(NC(=O)CN(C)S(=O)(=O)c1ccc(F)cc1)C1CC2CCC1C2 (stereo unspecified),11.8% [at 12.7 µM],–
Cc1ccccc1Nc1nc(N)nc(COC(=O)CCC(=O)c2ccc(F)cc2)n1,-37.6% [at 102 µM],–
